Each structure is given as a SMILES string. Calls of active or inactive are those of the source. Rule for the calls: active = hit-call score of the fitted dose curve at least 0.9, where 1 is the maximum; inactive = score below 0.9.

Read-out in this experiment: Cyclin D2 (CCND2), CCND2 (gene 894)
Put plainly: LTEA_HepaRG_CCND2: Life Technologies and Expression Analysis (LTEA) Assay for Cyclin D2 (CCND2) using HepaRG (AID 2283449).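 Note: CCND2 transcript measured by TaqMan qRT-PCR and normalised to three housekeeping genes.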 The conditions noted are these: mRNA level, 48 h; actives raise or lower the signal. As for the experimental part: LTEA_HepaRG is a cell based, multiplexed-readout assay that uses HepaRG, a human liver cell line, with measurements taken at 48 hours after chemical dosing on a 96-well plate.LTEA_HepaRG_CCND2 is one of 102 assay component(s) measured in the LTEA HepaRG cell culture assay. It is a marker of Cell proliferation, survival, death.Data from the assay component LTEA_HepaRG_CCND2 was analyzed into 1 endpoint. This assay endpoint, LTEA_HepaRG_CCND2, was analyzed with bidirectional fitting relative to DMSO as the negative control and baseline of activity. Using a type of inducible reporter, measures of mRNA induction for gain or loss-of-signal activity can be used to understand regulation of transcription factor activity. To generalize the intended target to other relatable targets, this assay endpoint is annotated to the cell cycle intended target family, where the subfamily is Cell proliferation, survival, death.
A total of 1060 chemcials from the ToxCast library were tested in eight-point concentration-response experiments. Cell culture and cytotoxicity assays were conducted at Thermo Fisher Scientific's Custom Services facility (Madison, WI). A single lot of human HepaRG cells (Thermo Fisher Scientific, Frederick, MD) was used for the cell culture experiments. 96-well format collagen type I coated plates of human HepaRG cells were prepared using established methods. Briefly, cryopreserved HepaRG cells were thawed, plated at a density of approximately 100,000 cells/well in HepaRG Thaw, Plate, and General Purpose media (HPRG770, Thermo Fisher Scientific), and incubated for 48 hours. 0.5% DMSO was selected as vehicle control to balance the requisite need of DMSO in HepaRG cultures to maintain differentiation (for example, baseline metabolism, proportions of hepatocytes vs. cholangiocytes), while enabling further hepatic receptor pathway activation (for example, PXR and CAR) in response to chemical exposure. 48 hours after plating, the culture medium was replaced with HepaRG Serum-Free Incudtion Media. Cells were exposed to each test chemical in duplicate and maintained in CO2 incubators for another 48 hours. Chemical plates were thawed to room temperature and 200x concentrations of treatment groups were prepared. 8-point conentration-reponse curves were made with the highest exposure at 100 uM, followed by half-log dilutions, all in 0.5% DMSO. Each test plate contained variouse controls, induction positive controls (1mM phenobarbital), cytotoxicity positive controls ([…] aflatoxin B1), vehicle controls (0.5% DMSO), and total lysis controls (0.5% DMSO). Cell morphology images were taken using an Essen IncuCyte FLR automated microscope, with six 96-well plates imaged in about 24 minutes. Images were captured and exported and JPEG files. Spent culture media was transfered to black-well plates for the LDH assay, and remaining media was sorted at -80 C for later use. Cells were treated with RLT buffer and frozen until shipped for gene expression analysis. Total RNA was isolated from the cell suspension in 75 uL of Buffer RLT (Qiagen, Germantown, MD 20874) by Quintiles/Expression Analysis (Durham, NC) using a custom isolation procedure. Total RNA from each plate well was transferred to a preamplification plate. Fluidigm's 96.96 Dynamic ArrayTM (Fluidigm, Amsterdam, the Netherlands) technology was used for gene expression analyses by quantitative reverse transcription polymerase chain reaction (qRT-PCR, performed by Quintiles/Expression Analysis, Durham, NC)89. Standard TaqManTM Assays (Applied Biosystems/ThermoFisher Scientific, Foster City, CA) were used to assess the expression of 93 genes selected based on their selectivity and sensitivity to important hepatic receptors known to be modulated by environmental chemicals; importance in human hepatocyte functionality; and hepatotoxicity. […]
Regarding `CS(=O)(=O)NC(=O)c1cc(Oc2ccc(C(F)(F)F)cc2Cl)ccc1[N+](=O)[O-]`, the call was inactive.

Regarding `CCC12COCN1COC2`, the compound was called inactive.

Regarding `Oc1ccc2ccc3cccc4ccc1c2c34`, the outcome was inactive.

For the compound `CO[C@@H]1[C@H](OC(=O)NC(=O)CCl)CC[C@]2(CO2)[C@H]1[C@@]1(C)O[C@@H]1CC=C(C)C`, the outcome was inactive.

As to `CCCCCCCCCCCCCN1CC(C)OC(C)C1` (stereo not given), the compound was called inactive.

As for `Cc1ccc(N)c(N)c1`, the result was inactive.

Consider `N#CC(Br)(Br)C(N)=O`, for which the result was inactive.

`CC(C)COC(=O)c1ccccc1C(=O)OCC(C)C`: the result was inactive.

For `CN(C)c1ccc(C(=O)c2ccc(N(C)C)cc2)cc1`, the call was inactive.

Take `c1ccc(C2CO2)cc1` (stereo not given): the compound was called inactive.

`CCC(C)c1ccc(O)cc1` (stereo not given): the compound was classed as inactive.

Consider `O=P(OCCCl)(OCCCl)OCCCl`, for which the outcome was inactive.

On to `O=C(Nc1ccccc1)c1ccccc1I`, for which the outcome was inactive.

For the compound `CCOc1cccc(C2(N3CCN(c4ccccc4)CC3)CCC(C)CC2)c1` (stereo not given), the call was inactive.

For `C[N+](C)(C)CC1CO1` (stereo not given), the result was inactive.

As to `CNC(=O)Oc1cccc2c1OC(C)(C)C2`, the outcome was inactive.

As for `Clc1ccccc1Cl`, the compound was classed as inactive.

Turning to `CCCCCOC(=O)c1ccccc1C(=O)OCCCCC`, the result was inactive.

In the case of `O=[N+]([O-])c1ccc(Oc2ccc(Cl)cc2Cl)cc1`, the outcome was inactive.

As to `CCN(CC)CCO`, the outcome was inactive.

For the compound `CCN(CC)N=O`, the outcome was inactive.

On to `COP(=S)(OC)SCN1C(=O)c2ccccc2C1=O`, for which the outcome was inactive.

As for `Clc1ccc(C(c2ccc(Cl)cc2)C(Cl)(Cl)Cl)cc1`, the outcome was inactive.

Consider `Cc1ccc(N=C=O)cc1N=C=O`, for which the result was inactive.

As for `CC(C)(C)C(O)(CCc1ccc(Cl)cc1)Cn1cncn1` (stereo not given), the call was inactive.

On to `Nc1ccc(Cl)cc1N`, for which the call was inactive.

`CN(C)[C@@H]1C(=O)C(C(N)=O)=C(O)[C@@]2(O)C(=O)C3=C(O)c4c(O)cccc4[C@@](C)(O)[C@H]3C[C@@H]12`: the compound was classed as inactive.

For the compound `Nc1ccc([N+](=O)[O-])cc1`, the call was inactive.

With `[As]#[In]`, the compound was called inactive.

Consider `Cc1cc(N=Nc2ccccc2C)ccc1N`, for which the result was inactive.

Turning to `Brc1ccc(Oc2ccccc2)cc1`, the compound was classed as inactive.

For the compound `CCCCOC(=O)c1ccccc1C(=O)OCc1ccccc1`, the compound was called inactive.

Turning to `O=C(N[C@H](c1ccccc1)[C@@H]1CN2CCC1CC2)c1c(Cl)ccc(C(F)(F)F)c1Cl`, the compound was called inactive.

Regarding `CN(C)c1ccccc1`, the call was inactive.

Take `ClC1=C(Cl)C2(Cl)C3C(Cl)C=CC3C1(Cl)C2(Cl)Cl` (stereo not given): the call was inactive.

`COc1cc(C=O)cc2c1[C@H](COC(N)=O)[C@]1(OC(C)=O)ON2C[C@H]2[C@@H]1N2C(C)=O`: the AC50 was 29.6 µM (active).

As to `C=CCc1ccc2c(c1)OCO2`, the outcome was inactive.

On to `c1ccc(NNc2ccccc2)cc1`, for which the compound was classed as inactive.

Take `C[C@]12C=CC3=C4CCC(=O)C=C4CC[C@H]3[C@@H]1CC[C@@H]2O`: the compound was called inactive.

For `c1ccc(N=Nc2ccccc2)cc1`, the compound was classed as inactive.

Source of the values: PubChem BioAssay (EPA / NIEHS).
